Records with an inconclusive call do not appear. Active and inactive are the calls of the source. The call rests on the fitted dose curve; in most records, active means well fitted inhibition curve with a large enough effect in the signal ratio in the repeat runs (not every such curve was filed as active); inconclusive means weak or mixed curves, or effect the other way; inactive means no such curve, though single readings can be large or run the other way; the % refers to the signal ratio.
On the % scale 0 is the no-effect control and ±100 the full control effect; potency means the concentration at half of the fitted maximal effect.

Androgen receptor (Homo sapiens), sequence (P10275 whole entry, looked up): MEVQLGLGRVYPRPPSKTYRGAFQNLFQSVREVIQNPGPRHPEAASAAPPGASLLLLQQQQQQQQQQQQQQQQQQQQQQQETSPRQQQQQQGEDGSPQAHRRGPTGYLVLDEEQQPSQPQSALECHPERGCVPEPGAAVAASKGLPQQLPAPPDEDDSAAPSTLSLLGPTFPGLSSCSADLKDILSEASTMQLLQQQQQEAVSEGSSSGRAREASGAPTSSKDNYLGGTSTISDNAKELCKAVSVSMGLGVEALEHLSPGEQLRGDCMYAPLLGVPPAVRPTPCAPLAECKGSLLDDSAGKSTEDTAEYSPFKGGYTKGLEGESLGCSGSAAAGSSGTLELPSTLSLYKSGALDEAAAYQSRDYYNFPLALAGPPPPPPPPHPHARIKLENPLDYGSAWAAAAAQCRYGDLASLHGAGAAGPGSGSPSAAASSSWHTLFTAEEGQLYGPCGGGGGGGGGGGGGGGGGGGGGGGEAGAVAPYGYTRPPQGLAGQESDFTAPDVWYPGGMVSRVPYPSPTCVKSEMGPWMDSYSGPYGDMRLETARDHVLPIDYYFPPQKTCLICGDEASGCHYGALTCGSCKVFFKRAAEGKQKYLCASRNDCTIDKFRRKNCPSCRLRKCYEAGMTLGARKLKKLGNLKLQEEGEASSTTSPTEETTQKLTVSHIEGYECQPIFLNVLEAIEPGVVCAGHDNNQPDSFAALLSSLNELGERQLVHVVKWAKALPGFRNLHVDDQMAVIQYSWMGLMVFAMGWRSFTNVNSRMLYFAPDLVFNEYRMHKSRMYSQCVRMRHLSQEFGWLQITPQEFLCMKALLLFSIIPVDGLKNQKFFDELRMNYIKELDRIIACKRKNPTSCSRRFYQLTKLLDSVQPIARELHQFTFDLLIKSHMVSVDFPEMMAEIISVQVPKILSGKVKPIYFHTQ

This assay has as its target Androgen receptor (Homo sapiens) (UniProt P10275). Nature of the assay: qHTS assay to identify small molecule antagonists of the androgen receptor (AR) signaling pathway (AID 743035). The following applies: HEK293 AR-UAS-bla, R1881-stimulated, beta-lactamase FRET, 16 h; series mostly up to 58.5 µM; activity change, negative = inhibition: at the top concentration. The text has this:
National Center for Advancing Translational Sciences [NCATS]
NIH Chemical Genomics Center [NCGC]
U.S. Environmental Protection Agency [EPA]
National Institutes of Environmental Health Sciences [NIEHS]
National Toxicology Program [NTP]
U.S. Food and Drug Administration [FDA]
Androgen receptor (AR), a nuclear hormone receptor, plays a critical role in AR-dependent prostate cancer and other androgen related diseases. Endocrine disrupting chemicals (EDCs) and their interactions with steroid hormone receptors like AR may cause disruption of normal endocrine function as well as interfere with metabolic homeostasis, reproduction, developmental and behavioral functions. To identify the compounds that inhibit AR signaling, GeneBLAzer AR-UAS-bla-GripTite cell line (Invitrogen, Carlsbad, CA, USA) containing a beta-lactamase reporter gene under control of an Upstream Activator Sequence (UAS) stably integrated into HEK293 cells was used to screen the Tox21 10K compound library.
Tox21 Assay Protocol Summary:
AR-bla cells were dispensed at 2,000 cells/5 uL of assay medium per well into black wall/clear-bottom 1536-well plates using a Multidrop Combi (ThermoFisher Scientific, Waltham, MA) dispenser. After the assay plates were incubated at a 37C and 5% CO2 for 4 hr, 23 nL of compounds dissolved in DMSO, positive controls or DMSO only was transferred to the assay plate by a Pintool station (Kalypsys, San Diego, CA), followed by addition of 1 uL of agonist (R1881) in culture medium using a Bioraptr Flying Reagent Dispenser (FRD) workstation (Beckman Coulter, Indianapolis, IN, USA). The plates were incubated at a 37C and 5% CO2 for 16 h. After 1 uL of LiveBLAzerTM B/G FRET substrate was added using a Bioraptr FRD, the plates were incubated at room temperature for 2 h and fluorescence intensity was measured by an Envision plate reader (PerkinElmer, Shelton, CT).
For `Cc1cc(C)cc(N)c1`, the “activity change, negative = inhibition” value is 4.92% [at 78.9 µM] (inactive).
Still for that read-out and setting: with `CC/C=C1/OC(=O)c2ccccc21` the figure was 0.563% (inactive).
In the case of `NC(=O)c1ccncc1`, the “activity change, negative = inhibition” value is 1.43% [at 78.9 µM] (inactive).
Regarding `CCC(=O)C1CC(C(C)C)CC=C1C` (stereo not drawn), the “activity change, negative = inhibition” value is 6.49% (inactive).
As for `O=C=Nc1cccc(C(F)(F)F)c1`, the Potency was 48.6 µM (active).
Consider `O=C(OC(=O)c1ccccc1)c1ccccc1`, for which the “activity change, negative = inhibition” value was 0.528% [at 78.9 µM] (inactive).
For the compound `Oc1ccc(Cl)c2cccnc12`, the Potency is 19 µM (active).
`C[C@@H](O)[C@H]1C(=O)N2C(C(=O)O)=C([C@H]3CCCO3)S[C@H]12`: the “activity change, negative = inhibition” value is 19.4% (inactive).
`OC(CCN1CCCC1)(c1ccccc1)C1CCCCC1` (stereo not drawn): the “activity change, negative = inhibition” value is 2.68% [at 27 µM] (inactive).
Take `CC[C@]1(O)C[C@H]2CN(CCc3c([nH]c4ccccc34)[C@@](C(=O)OC)(c3cc4c(cc3OC)N(C=O)[C@H]3[C@@](O)(C(=O)OC)[C@H](OC(C)=O)[C@]5(CC)C=CCN6CC[C@]43[C@@H]65)C2)C1`: the Potency is 0.0338 µM (active).
As for `O=C1NC(=O)c2cc([N+](=O)[O-])ccc21`, the “activity change, negative = inhibition” value was 0.172% [at 78.9 µM] (inactive).
On to `CCCCCC[C@@H](O)C/C=C\CCCCCCCC(=O)OCC(O)CO` (stereo partly drawn), for which the “activity change, negative = inhibition” value was -1.05% (inactive).
With `C[C@H]1c2cccc(O)c2C(O)=C2C(=O)[C@]3(O)C(O)=C(C(N)=O)C(=O)[C@@H](N(C)C)[C@@H]3[C@@H](O)[C@@H]21`, the “activity change, negative = inhibition” value was -4.15% (inactive).
For the compound `O=C(/C=C/c1ccccc1)OCCc1ccccc1`, the “activity change, negative = inhibition” value is 11.6% (inactive).
Same read-out and setting: as for `CCOc1cccc(-n2cc(C(=O)N3CCN(c4cc(C(=O)O)c5ccccc5c4)CC3)nc2-c2ccc(C)cc2)c1`, the figure is 8.82% (inactive); as for `C1COC1`, 3.66% (inactive); as for `C=C1C[C@@]23CC[C@H]4[C@@](C)(CCC[C@@]4(C)C(=O)O[C@@H]4O[C@H](CO)[C@@H](O)[C@H](O)[C@H]4O)[C@@H]2CC[C@]1(O[C@@H]1O[C@H](CO)[C@@H](O)[C@H](O[C@@H]2O[C@H](CO)[C@@H](O)[C@H](O)[C@H]2O)[C@H]1O[C@@H]1O[C@H](CO)[C@@H](O)[C@H](O)[C@H]1O)C3`, -1.29% (inactive).
Take `O=[N+]([O-])c1cc(C2CCCCC2)c(O)c([N+](=O)[O-])c1`: the Potency was 5.48 µM (active).
For `CC(CN(C)C)C(C)(O)Cc1ccc(Cl)cc1` (stereo not drawn), the “activity change, negative = inhibition” value is 2.72% (inactive).
On to `O=C(Cn1ccnc1[N+](=O)[O-])NCCO`, for which the “activity change, negative = inhibition” value was -0.413% (inactive).
As to `CCC(=O)OC`, the “activity change, negative = inhibition” value was -0.0572% [at 78.9 µM] (inactive).
Turning to `CC(=O)OCC(=O)NCCCOc1cccc(CN2CCCCC2)c1`, the “activity change, negative = inhibition” value was -0.481% (inactive).
On to `C=CCc1ccccc1OCC(O)CNC(C)C` (stereo not drawn), for which the “activity change, negative = inhibition” value is 2.55% (inactive).
Take `O=C1c2ccccc2C(=O)C1c1ccc(Br)cc1`: the “activity change, negative = inhibition” value is -15.1% (inactive).
For the compound `O=C1Cc2ccccc2N1c1c(Cl)cccc1Cl`, the Potency is 54.9 µM (active).
With `C=C(C)[C@@H]1CCC2=CCC[C@@H](C)[C@]2(C)C1`, the “activity change, negative = inhibition” value is -19.3% (inactive).
Take `COc1cc(C(=O)NC2CCN(C)CC2)ccc1Nc1ncc2c(n1)N(C1CCCC1)CC(F)(F)C(=O)N2C`: the Potency was 0.0032 µM (active).
For `CCOc1ccc(Cc2nccc3cc(OCC)c(OCC)cc23)cc1OCC`, the “activity change, negative = inhibition” value is 0.734% [at 27 µM] (inactive).
